Measurements published in PubChem BioAssay (NCI).
About 83,000 compounds went through this panel and 20% of them were active in at least one assay; those are over-represented in the sample as a whole.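 Testing used 96-well plates and a 48-hour single-concentration exposure. Example: -40 means 40% of the starting cells died.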 Calls of active or inactive are those of the source. How the source made its calls: active means growth percent below 10; inactive means the rest.

Columns and labels:
Assay in all cases: NCI-60 one-dose screen, 48 h (100 = growth as untreated, 0 = no growth, -100 = all killed)
Settings in all cases: 10 µM unless noted
[1] = test system: HCT-15 colon
[2] = test system: HT29 colon
[3] = test system: SNB-19 CNS
[4] = test system: U251 CNS
[5] = test system: PC-3 prostate
[6] = test system: SK-MEL-5 melanoma
[7] = test system: UACC-62 melanoma
[8] = test system: LOX IMVI melanoma
[9] = test system: SK-MEL-2 melanoma
[10] = test system: EKVX NSCLC
[11] = test system: SN12C renal
[12] = test system: UO-31 renal
[13] = test system: TK-10 renal
[14] = test system: ACHN renal
[15] = test system: CAKI-1 renal
[16] = test system: A498 renal
[17] = test system: CCRF-CEM leukemia
[18] = test system: SK-MEL-28 melanoma
[19] = test system: MOLT-4 leukemia

Measured: growth

Cc1cc(C2(c3cc(C)c(O)cc3C)OS(=O)(=O)c3ccccc32)c(C)cc1O
inactive: [1] 105% | [2] 92.9% | [3] 94.2% | [4] 78% | [5] 87.2% | [6] 104% | [7] 90.9% | [8] 105% | [9] 111% | [10] 105% | [11] 96.7% | [12] 69.4% | [13] 88.5% | [14] 105% | [15] 95.7% | [16] 93.9% | [17] 93.7%

O=C1NN(C(=O)c2ccc(Cl)cc2)C(c2ccccc2)=N/C1=C\c1ccc(F)cc1
inactive: [1] 72.4% | [2] 97.4% | [3] 78.8% | [4] 40.1% | [5] 81.4% | [6] 88.1% | [7] 74% | [8] 88.3% | [18] 107% | [10] 90.7% | [11] 78.1% | [12] 75.6% | [13] 109% | [14] 83.2% | [15] 85.1% | [16] 73.1% | [19] 36.2%

COc1ccc(C(=O)N2NC(=O)/C(=C/c3ccccc3F)N=C2c2ccccc2)cc1
inactive: [1] 112% | [2] 113% | [3] 99% | [4] 96.7% | [5] 104% | [6] 113% | [7] 102% | [8] 102% | [18] 112% | [10] 103% | [11] 99% | [12] 89.8% | [13] 108% | [14] 122% | [15] 98.9% | [16] 104% | [19] 109%

O=[N+]([O-])c1ccc(/C=C/C2(CCl)OCCO2)cc1
inactive: [1] 109% | [2] 92.5% | [3] 95.6% | [4] 97.3% | [5] 96.4% | [6] 104% | [7] 89.8% | [8] 80.6% | [18] 112% | [9] 91.7% | [11] 102% | [12] 95.3% | [14] 116% | [16] 113% | [17] 62.4% | [19] 45.8%

COc1ccc(Nc2ncccc2C(=O)NCc2cn(Cc3cccc(Oc4ccccc4)c3)nn2)c(OC)c1
active: [2] 3.15% | [16] -3.05%
inactive: [1] 26.1% | [3] 44.5% | [4] 30.2% | [5] 43.9% | [6] 23% | [7] 33.9% | [8] 48.4% | [18] 61.8% | [10] 46.5% | [11] 33.7% | [12] 48% | [13] 64.5% | [14] 48% | [15] 44.8% | [19] 40%

COc1ccc(/C=C/c2c(C(C)=O)c(C)nc3ccccc23)cc1
inactive: [1] 95.8% | [2] 80.1% | [3] 82.1% | [4] 94.8% | [5] 76.1% | [6] 33.3% | [7] 52.4% | [8] 96.6% | [9] 75.8% | [10] 81.7% | [11] 85.6% | [12] 65.1% | [13] 77.9% | [14] 84.5% | [15] 81.4% | [16] 72.8% | [17] 77.7% | [19] 73.1%

C=C1C(=O)O[C@@H]2[C@@H]3O[C@@](C)(CC/C=C(\C)CCC[C@@H]2C)[C@H](O)C[C@@H]13
inactive: [1] 38.9% | [2] 32.3% | [3] 84.3% | [4] 56.4% | [5] 39.8% | [6] 48.2% | [7] 17.2% | [8] 44% | [18] 80.5% | [10] 76.3% | [11] 47.3% | [12] 45% | [13] 32% | [14] 51.9% | [16] 66.8% | [19] 16.8%

COc1ccc(/C(C#N)=C/c2cc(OC)c(OC)c(OC)c2)cc1
active: [2] 9.49%
inactive: [1] 31.1% | [3] 66.3% | [4] 34.4% | [5] 43.1% | [6] 14.8% | [7] 39% | [8] 50.3% | [18] 52.1% | [11] 58.4% | [12] 55% | [13] 68.3% | [14] 49.4% | [15] 50% | [16] 33.6% | [17] 26.8% | [19] 32.3%

COc1ccc(-c2cnoc2-c2ccc(OC)cc2O)cc1
active: [16] 7.36%
inactive: [1] 26.7% | [2] 24.1% | [3] 42.4% | [4] 25.6% | [5] 53.2% | [6] 15.8% | [7] 28.9% | [8] 41.2% | [18] 45% | [10] 82.9% | [11] 37.2% | [12] 74.5% | [13] 86.9% | [14] 57.4% | [15] 45.2% | [19] 44.2%

COc1ccc(Nc2nn3c(C)cc(C)nc3c2C(=O)Nc2ccc(C)cc2)c(OC)c1
inactive: [1] 101% | [2] 101% | [3] 101% | [4] 94.8% | [5] 98.8% | [6] 103% | [7] 93% | [8] 109% | [9] 92.7% | [10] 103% | [11] 98.4% | [13] 107% | [14] 101% | [15] 95.7% | [16] 117% | [17] 106% | [19] 107%

CCN(CC)c1ccc(N=O)cc1
active: [1] 3.87% | [2] -3.9% | [14] 6.07% | [15] -13.4%
inactive: [3] 93.1% | [4] 42.9% | [5] 44.6% | [6] 87.2% | [7] 73.4% | [18] 88.3% | [9] 90.8% | [10] 91.1% | [11] 56.3% | [12] 26% | [13] 47.3% | [16] 100% | [17] 21.4% | [19] 44.9%

N=C(N)c1ccc(-c2cc(Cl)cc(Cl)c2)cn1
active: [17] 8.61%
inactive: [1] 86.4% | [2] 55.5% | [3] 92.7% | [4] 97.3% | [5] 80% | [6] 89.3% | [7] 97.2% | [18] 97.3% | [9] 101% | [10] 80.4% | [11] 91.6% | [12] 70.2% | [13] 115% | [14] 91.3% | [15] 68.4% | [16] 73.1% | [19] 89.1%

CC(C)(C)n1cc(-c2ccnc(NCCCNS(=O)(=O)c3ccccc3)c2)c(-c2cccc(O)c2)n1
inactive: [3] 76% | [4] 48.5% | [5] 30.3% | [6] 16.1% | [7] 59.8% | [18] 44.1% | [9] 60.1% | [10] 57.3% | [11] 52.8% | [12] 55.7% | [13] 89.7% | [14] 45.6% | [16] 40.2% | [17] 35.1% | [19] 32.1%
active: [1] -4.07% | [2] 8.45%

COc1cccc(CC(C)=C(c2ccc(OCCN(C)C)cc2)c2ccc(OCCN(C)C)cc2)c1
inactive: [3] 15.2% | [5] 15.6% | [9] 14% | [10] 62% | [16] 76.8%
active: [1] -37.8% | [2] -72.7% | [4] -77.8% | [6] -95.1% | [7] -90.7% | [8] -84.3% | [11] -12.2% | [12] -91.3% | [13] -15.2% | [14] -82.4% | [17] -19.5% | [19] -25.5%

COc1ccc(-n2c(=O)sc3c(Cl)nc(C)nc32)c(OC)c1
active: [12] -23.2% | [15] -58.1%
inactive: [1] 61.3% | [2] 74.1% | [3] 49.6% | [4] 51.6% | [5] 85.2% | [6] 98.1% | [7] 78.4% | [8] 29.1% | [9] 99.4% | [10] 75.9% | [11] 81% | [13] 115% | [14] 95.6% | [16] 91.1% | [19] 78.2%

COc1cccc(-c2nc3sccn3c2-c2ccnc(NCCCNS(=O)(=O)c3ccc(F)cc3)c2)c1
inactive: [1] 19.4% | [2] 44.4% | [3] 62.3% | [4] 55.5% | [18] 52.1% | [9] 21.2% | [10] 36.5% | [11] 29.9% | [13] 80.4% | [14] 22.6% | [15] 23.9% | [16] 48.7% | [17] 10.6%
active: [5] 9.93% | [6] -39.3% | [7] -38.3% | [12] 6.81%
